# Results filed as inconclusive are left out. Activity calls are given as the source filed them. Unless noted, how the calls were made is not given here.
# How the values were obtained:
# [1] = qHTS profiling of the MIPE4 collection as inhibitors of Plasmodium falciparum (3D7) proliferation (AID 743344);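 further: scaled between DMSO vehicle wells and 0.29 µM artemisinin as full inhibition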; settings: P. falciparum 3D7 in erythrocytes, SYBR Green DNA fluorescence, 72 h; at 28.5 µM unless noted
# Method in brief: (§1)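 Erythrocytes infected with P. falciparum (0.3% parasitemia, 2.5% hematocrit) incubated with compounds 72 h at 37 C, 5% CO2. Lysis with saponin/Triton buffer containing SYBR Green I, overnight at room temperature in the dark; DNA fluorescence (485/535 nm) normalised to 0.29 uM artemisinin and DMSO.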
# [2] = qHTS profiling of the MIPE4 collection as inhibitors of Plasmodium falciparum (DD2) proliferation (AID 743345); settings: P. falciparum Dd2 in erythrocytes, SYBR Green DNA, 72 h; at 28.5 µM unless noted
# Method in brief: as §1
# [3] = qHTS profiling of the MIPE4 collection as inhibitors of Plasmodium falciparum (DD2) proliferation (Rep 2) (AID 743346); settings: P. falciparum Dd2 in erythrocytes, SYBR Green DNA, 72 h; at 28.5 µM unless noted
# Method in brief: as §1
# [4] = qHTS profiling of the MIPE4 collection as inhibitors of Plasmodium falciparum (HB3) proliferation (AID 743347);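 further: plate controls were DMSO vehicle wells for no effect and artemisinin wells for full effect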; settings: P. falciparum HB3 in erythrocytes, SYBR Green DNA, 72 h; at 28.5 µM unless noted
# Method in brief: as §1
# [5] = High-throughput drug toxicity screening in the BPDCN cell line Cal-1 (AID 1224825); settings: Cal-1 BPDCN cell viability, qHTS; at 45.8 µM (top of the series) unless noted
# Method in brief: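 500 Cal-1 cells/well, RPMI + glutamine + 10% FBS (phenol red-free); cpd added by pin tool; 48 h, 37C, 5% CO2; CTG 15 min RT, lumi read. Normalised: DMSO 100%, bortezomib 9.2 uM 0%.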
# [6] = qHTS assay for measurement of the activity of small molecule inhibitors on Zika virus induced Caspase-3 activity in human iPSC derived neural progenitor cells (hNPCs) (AID 1224857; active means well fitted curve in the direction sought with a large enough effect; an effect the other way counts as inactive or inconclusive; further: nearly all actives have a fitted effect of over 65% in size; further: potency means the concentration at half of the fitted maximal effect)
# Method in brief: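 Quantitative HTS format: human iPSC neural progenitors, 1 h compound pretreatment, ZIKV 2 FFU/cell for 6 h at 37 C. Percent inhibition derived from luminescent caspase-3/7 signal between uninfected and infected controls.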
# [7] = High-throughput drug toxicity screening in the BPDCN cell line Gen2.2 (AID 1224824); settings: Gen2.2 BPDCN cells; at 45.8 µM (top of the series) unless noted;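 further: cells exposed to compounds for 48 h before reading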
# Method in brief: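 Seed 500 exponentially growing Gen2.2 cells/well; add compounds by pin tool; incubate 48 h, 37 °C, 5% CO2; add CellTiter-Glo, 15 min RT; read luminescence. % activity vs DMSO (100%) and bortezomib (0%).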
# [8] = qHTS profiling for inhibitors of Plasmodium falciparum (3D7) proliferation (AID 743322);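 further: infected erythrocytes exposed to compound for 72 h before lysis; 100% = DMSO vehicle wells and 0% = 0.29 µM artemisinin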; settings: P. falciparum 3D7 proliferation; at 28.7 µM (top of the series)
# Method in brief: as §1
# [9] = qHTS profiling for inhibitors of Plasmodium falciparum (HB3) proliferation (AID 743324; active means well fitted curve in the direction sought with a large enough effect; an effect the other way counts as inactive or inconclusive;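 further: 100% = DMSO vehicle wells and 0% = artemisinin-treated control wells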); settings: Plasmodium falciparum HB3 blood-stage proliferation; at 28.7 µM (top of the series)
# Method in brief: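 P. falciparum HB3 grown in erythrocytes (0.3% parasitemia, 2.5% hematocrit final) with compound for 72 h at 37 C, 5% CO2. Parasite DNA detected by SYBR Green after saponin/triton lysis overnight; normalized to 0.29 uM artemisinin and DMSO.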
smiles,measurement,setting,value
CC(C)(C)NC(=O)Nc1cccc(Nc2ncc(F)c(NC(C)(C)CO)n2)c1,"parasite growth, % of DMSO control",[1],5.44%
same,"parasite growth remaining, % of DMSO control (lower = more inhibition)",[2],7.22%
same,"parasite growth, % of control (lower = inhibition)",[3],7.73%
same,"growth, % of control",[4],3.88%
same,viability (% of control),[5],45.1%
same,Potency,[6],inactive
COc1ccc2c(Oc3ccc(NC(=O)c4c(C)n(CC(C)(C)O)n(-c5ccccc5)c4=O)nc3)ccnc2c1,"parasite growth, % of DMSO control",[1],9.27%
same,"parasite growth remaining, % of DMSO control (lower = more inhibition)",[2],18.1%
same,"parasite growth, % of control (lower = inhibition)",[3],37%
same,"growth, % of control",[4],8.88%
same,viability (% of control),[5],17.2%
same,Potency,[6],inactive
CC(C)n1nc(-c2ccc3oc(N)nc3c2)c2c(N)ncnc21,"parasite growth, % of DMSO control",[1],5.01%
same,"parasite growth remaining, % of DMSO control (lower = more inhibition)",[2],9.14%
same,"parasite growth, % of control (lower = inhibition)",[3],6.88%
same,"growth, % of control",[4],4.46%
same,"cell viability, % of control (lower = more cytotoxic)",[7],1.63%
O=c1c(-c2ccc(O)cc2)coc2cc(O)ccc12,"parasite growth, % of DMSO control",[1],100%
same,"parasite growth remaining, % of DMSO control (lower = more inhibition)",[2],102%
same,"growth, % of control",[4],89.3%
same,viability (% of control),[5],109%
same,Potency,[6],11.2 µM (active)
C=C1C(=O)[C@@]23C(CC[C@@H]1[C@H]2O)[C@@]12CO[C@]3(O)[C@@H](O)[C@@H]1C(C)(C)CC[C@@H]2O (stereo not given in full),"parasite growth, % of DMSO control",[1],33.5%
same,"parasite growth remaining, % of DMSO control (lower = more inhibition)",[2],75.5%
same,"parasite growth, % of control (lower = inhibition)",[3],18.4%
same,"growth, % of control",[4],5.26%
same,viability (% of control),[5],2.13%
O=c1[nH]cnc2c1ncn2[C@H]1CC[C@@H](CO)O1,"parasite growth, % of DMSO control",[1],178%
same,"parasite growth remaining, % of DMSO control (lower = more inhibition)",[2],97.1%
same,"growth, % of control",[4],659%
same,viability (% of control),[5],121%
same,Potency,[6],inactive
CC#CCn1c(N2CCC[C@@H](N)C2)nc2c1c(=O)n(Cc1nc(C)c3ccccc3n1)c(=O)n2C,"parasite growth, % of DMSO control",[1],58%
same,"parasite growth remaining, % of DMSO control (lower = more inhibition)",[2],22.5%
same,"parasite growth, % of control (lower = inhibition)",[3],22.9%
same,"growth, % of control",[4],88.9%
same,viability (% of control),[5],101%
same,Potency,[6],inactive
CCn1cc(C(=O)O)c(=O)c2ccc(C)nc21,viability (% of control),[5],113%
NC(=S)c1ccc[n+]([C@@H]2O[C@@H](COP(=O)([O-])OP(=O)(O)OC[C@H]3O[C@@H](n4cnc5c(N)ncnc54)[C@H](OP(=O)(O)O)C3O)C(O)C2O)c1 (stereo not given in full),Potency,[6],inactive
CCN(CC)CCOC(=O)c1ccc(N)cc1,Potency,[6],inactive
COCCOc1nc(-c2ccc(Cl)c(Cl)c2)n(-c2ccc(NC(=O)CCl)cc2)n1,"parasite growth, % of DMSO control",[1],20.8%
same,"parasite growth remaining, % of DMSO control (lower = more inhibition)",[2],64%
same,"parasite growth, % of control (lower = inhibition)",[3],31.7%
same,"growth, % of control",[4],30.2%
CCCCC1C(=O)N(c2ccccc2)N(c2ccccc2)C1=O,Potency,[6],inactive
CN(C)CCC(c1ccccc1)c1ccccn1 (stereo not given),Potency,[6],inactive
CC1=C(/C=C/C(C)=C/C=C/C(C)=C/C(=O)Nc2ccc(O)cc2)C(C)(C)CCC1,remaining parasite growth % (stronger effect = lower value),[8],14.1%
same,"remaining proliferation (% of control), lower = more inhibition",[9],-0.513%
NC(N)=Nc1nc(CSCC/C(N)=N/S(N)(=O)=O)cs1,Potency,[6],inactive
COC[C@@H](c1ccc(C(F)(F)F)cc1)N1CCN(C2(C)CCN(C(=O)c3c(C)ncnc3C)CC2)C[C@H]1C,"parasite growth, % of DMSO control",[1],31.8%
same,"parasite growth remaining, % of DMSO control (lower = more inhibition)",[2],84.7%
same,"parasite growth, % of control (lower = inhibition)",[3],21.5%
same,"growth, % of control",[4],28.5%
O=C1NC(=O)C(c2ccccc2)(c2ccccc2)N1,Potency,[6],inactive

# — PubChem BioAssay (NCATS)
